Laboratory results as given in PubChem BioAssay AID2314 (National Center for Advancing Translational Sciences (NCATS), 2010).
About 37,000 (12%) of roughly 300,000 compounds were called active. Rule as the data show it: active = max response mostly above about 13% (no sharp cut-off); inactive = mostly below about 14%. For the sample, actives were picked, then their nearest neighbours and some compounds at random.

Assay: Cycloheximide Counterscreen for Small Molecule Inhibitors of Shiga Toxin; also: read at 38.3 µM for the half of the compounds with a filed dose; 0% is about no effect
Settings: cell reporter, cycloheximide protein synthesis inhibition counterscreen; stronger effect = higher value
In the case of `c1ccc(CSc2nnc(-c3ccco3)c(-c3ccco3)n2)cc1`, the max response is reported as 5.66% (inactive).
In the case of `O=C(NCc1ccc2c(c1)OCO2)C(=O)NCC1OCCN1S(=O)(=O)c1ccc(F)cc1` (centres undefined), the max response is reported as 0.524% (inactive).
In the case of `O=C(O)c1cc2c(cc1NC(=O)c1c(F)cccc1Cl)OCCCO2`, the max response is reported as -4.07% (inactive).
For `O=C(COC(=O)c1cccc(Br)c1)Nc1cccc2c1C(=O)c1ccccc1C2=O`, the max response was 25.2% (active).
For `CCOC(=O)c1cnc(Nc2nc3ccccc3o2)nc1CSC(=S)N1CCCCC1`, the max response was 10.5% (inactive).
In the case of `CCOC(=O)c1c(-c2ccccc2)oc2ccc(OCC(=O)NN)cc12`, the max response is reported as -3.08% (inactive).
With `Cc1csc(NC(=O)CSc2nc(=O)cc(N)n2-c2ccc(F)cc2)n1` the max response was 16.3% (inactive).
In the case of `Cc1noc(C)c1C(=O)NCCc1ccc(S(N)(=O)=O)cc1`, the max response is reported as -1.04% (inactive).
In the case of `COC(=O)c1ccc(C23CC4(C2)[C@H](CN(Cc2cccnc2)[C@@H]4c2ccccc2)C3c2ccc(Cl)nc2)cc1` (some centres undefined), the max response is reported as -2.32% (inactive).
With `Cc1cc(Nc2ccc(N3CCOCC3)cc2)c2cccc(C)c2n1` the max response was -1.97% (inactive).
For `CC(C)C(C)(C#N)NC(=O)CSc1nc2scc(-c3ccccc3)c2c(=O)[nH]1` (centres undefined), the max response was -4.09% (inactive).
With `COc1ccc(Oc2cn[nH]c2-c2ccc(OC)cc2O)cc1` the max response was 2.15% (inactive).
With `CC(=O)c1sc(NC(=O)CCCOc2ccccc2C)nc1C` the max response was 1.03% (inactive).
For `Cc1ccc(NC(=S)N(CCCN2CCC(C)CC2)Cc2ccco2)cc1`, the max response was -1.16% (inactive).
For `O=C(CC1SC(=Nc2ccccc2)N(Cc2ccccn2)C1=O)Nc1cccc(Cl)c1` (centres undefined), the max response was 14.9% (active).
For `COc1ccccc1-c1c(C)nn2c(C)c(C(C)=O)cnc12`, the max response was -2.56% (inactive).
For `O=C(/C=C/Nc1ccccc1OC(F)(F)F)C(F)(F)F`, the max response was -2.95% (inactive).
For `Cc1cc(NC(=O)Nc2ccccc2[N+](=O)[O-])no1`, the max response was 16.1% (active).
In the case of `CCCCCn1c(=O)[nH]c2cc(C(=O)NCCCN3CCCCC3C)ccc2c1=O` (centres undefined), the max response is reported as -2.4% (inactive).
For `S=C(NCCCc1cnc[nH]1)NCCCN(Cc1ccc(Cl)c(Cl)c1)c1ccc(Br)cn1`, the max response was -1.98% (inactive).
In the case of `CC1CCC(NC(=O)CN(C)S(=O)(=O)c2ccc3c(c2)c(=O)n(C)c(=O)n3C)CC1` (centres undefined), the max response is reported as -2.52% (inactive).
For `O=C(Nc1ccccc1F)C1C2C=CC3(O2)C1C(=O)N(c1cccnc1)C3C(=O)NC1CCCCC1` (centres undefined), the max response was 41.8% (active).
For `COc1ccc(N2CCN(S(=O)(=O)CCNC(=O)C34CC5CC(CC(C5)C3)C4)CC2)cc1`, the max response was -6.7% (inactive).
With `Cc1nn(CC(=O)Nc2ccc3c(c2)nc(CN2CCCCC2)n3C)c(=O)c2ccccc12` the max response was 9.68% (inactive).
In the case of `CCOC(=O)C1(Cc2ccc(Cl)cc2)CCN(C(=O)C2=NNC(=O)CC2)CC1`, the max response is reported as 10.1% (active).
In the case of `Cc1ccc(SCC(=O)c2sc(-c3ccccc3)nc2C)cc1`, the max response is reported as -0.538% (inactive).
For `COc1ccc(C(=O)CC(=O)C(=O)Nc2cc([N+](=O)[O-])ccc2OC)cc1`, the max response was -2.37% (inactive).
With `OC(COc1ccc(CN2CCSCC2)cc1)CN1CCCCC1` (centres undefined) the max response was 0.684% (inactive).
For `COc1cc(Cl)ccc1OCc1cc(C(=O)N2CC[C@@H]3CCCC[C@H]3C2)no1`, the max response was 38.6% (active).
With `O=C(NC(=S)Nc1cccc2c(O)cccc12)c1cccc(Br)c1` the max response was -1.87% (inactive).
For `CC(c1ccccc1)n1c(NCCCn2ccnc2)nc2c1c(=O)[nH]c(=O)n2C` (centres undefined), the max response was -2.03% (inactive).
With `OC(CNCC1CCCO1)Cn1c2ccc(Br)cc2c2cc(Br)ccc21` (centres undefined) the max response was -6.3% (inactive).
With `O=C(NCc1cn2ccsc2n1)Nc1cccc(Cl)c1` the max response was -2.26% (inactive).
With `Cc1ccc(S(=O)(=O)c2c(COC(=O)c3cccc(Cl)c3)c(-c3ccccc3)nn2C)cc1` the max response was -6.17% (inactive).
In the case of `O=C(Cc1ccc(-n2c(=O)c3sccc3n(Cc3ccc(F)cc3)c2=O)cc1)NCc1ccco1`, the max response is reported as -2.83% (inactive).
For `N#CCSc1nc(-c2ccccc2)nc2ccc(F)cc12`, the max response was -2.28% (inactive).
For `O=[N+]([O-])c1ccc2[nH]c3c(c2c1)CCCC3O` (centres undefined), the max response was -4.82% (inactive).
With `Nc1nonc1C(=O)NCCc1ccccc1` the max response was 10.9% (inactive).
For `C=CCN(N=Nc1cccc([N+](=O)[O-])c1)c1cccc([N+](=O)[O-])c1`, the max response was -2.01% (inactive).
For `COc1ccccc1N(CC(=O)N/N=C(\C)c1ccccc1O)S(=O)(=O)c1ccc(C)cc1`, the max response was -1.67% (inactive).
In the case of `O=C(C1CCC(=O)N(C2CC2)C1)N1CCN(c2ccc(Cl)cc2)CC1` (centres undefined), the max response is reported as -2.23% (inactive).
With `COc1ccc(-c2nn(CCC#N)cc2C(=O)O)cc1` the max response was 0.75% (inactive).
With `CCN(CC)c1ccc(C(=O)N/N=C(\C)c2cccc(OC)c2)cc1` the max response was -2.4% (inactive).
In the case of `CCNS(=O)(=O)c1ccc(CCC(=O)N2CCN(c3ccc(OC)cc3)CC2)cc1`, the max response is reported as 2.4% (inactive).
For `COCCCNC(=O)C1CC(=O)N(CCc2ccc(F)cc2)C1` (centres undefined), the max response was -0.645% (inactive).
In the case of `Cc1nc(N2CCN(c3ccccn3)CC2)c2c(C)c(C(=O)Nc3ccc(F)cc3)sc2n1`, the max response is reported as 1.78% (inactive).
With `COc1cc(C(C)=O)ccc1OC(=O)CN1C(=O)c2ccccc2C1=O` the max response was -2.6% (inactive).
In the case of `CCN(CC)C(=O)Oc1ccc(Br)cc1C(=O)Nc1ccc(F)c(Cl)c1`, the max response is reported as 11% (inactive).
In the case of `COc1ccc2cc(C(=O)NCC3CCCO3)[nH]c2c1` (centres undefined), the max response is reported as 62.1% (active).
In the case of `CCC1CCCCN1C(=S)Nc1ccc(SC(F)F)cc1` (centres undefined), the max response is reported as 1.07% (inactive).
With `COc1ccc(Cc2nc3ccc(C(=O)NCC4CCOCC4)cc3o2)cc1OC` the max response was 23.6% (active).
With `CC1C/C(=N/NC(=O)c2cccs2)CC(C)(C)C1` (centres undefined) the max response was 32.2% (active).
With `Cc1nc2cc(NCc3cccs3)ccc2n1C` the max response was 51.1% (active).
In the case of `O=C(CCC1CCCC1)N=C1SC2CS(=O)(=O)CC2N1Cc1ccccc1` (centres undefined), the max response is reported as 0.661% (inactive).
With `CCN(CC)C(=O)CSc1nc2ccccc2o1` the max response was 21.2% (active).
With `CCCOc1ccc(NC(=O)C2OC3OC(C)(C)OC3C3OC(C)(C)OC23)cc1` (centres undefined) the max response was 10.8% (inactive).
With `NS(=O)(=O)c1ccc(N=Nc2c(O)[nH]c3ccc(Br)cc23)cc1` the max response was -3.08% (inactive).
In the case of `COc1ccc(-c2cc(=O)c3c(O)cc(O[C@@H]4O[C@H](CO[C@@H]5O[C@@H](C)[C@H](O)[C@@H](O)[C@H]5O)[C@@H](O)[C@H](O)[C@H]4O)cc3o2)cc1O`, the max response is reported as -0.55% (inactive).
In the case of `Cc1ccc2c(N)c(C(=O)c3ccccc3)sc2n1`, the max response is reported as 29% (active).
For `Cc1c(CN2CCC(CO)(CCOc3ccccc3)CC2)[nH]c2ccc(Cl)cc12`, the max response was -1.37% (inactive).
With `CCN(CC)C(=O)CSC(Nc1cccc(F)c1)=C(C#N)C#N` the max response was -0.453% (inactive).
For `Cc1ccn2c(=O)c(C(=O)NCCC3=CCCCC3)c(O)nc2c1`, the max response was 16.1% (inactive).
In the case of `O=C1/C(=C/c2ccc(F)cc2)SC(=S)N1CCCC(=O)N1CCCCC1CCO` (centres undefined), the max response is reported as 0.37% (inactive).
In the case of `O=C(CSc1ccccc1)Nc1cc(Cl)ccc1Oc1ccccc1`, the max response is reported as -2.3% (inactive).
